Assay results taken from PubChem BioAssay (EPA / NIEHS).
Active and inactive are the calls of the source. Rule for the calls: active = hit-call score of the fitted dose curve at least 0.9, where 1 is the maximum; inactive = score below 0.9.

What follows are molecules tested on 3-Hydroxy-3-Methylglutaryl-CoA Synthase 2 (HMGCS2), HMGCS2 (gene 3158) (assay: LTEA_HepaRG_HMGCS2: Life Technologies and Expression Analysis (LTEA) Assay for 3-Hydroxy-3-Methylglutaryl-CoA Synthase 2 (HMGCS2) using HepaRG (AID 2283504)). Conditions: mRNA level, 48 h; actives raise or lower the signal.
Experimental: LTEA_HepaRG is a cell based, multiplexed-readout assay that uses HepaRG, a human liver cell line, with measurements taken at 48 hours after chemical dosing on a 96-well plate.LTEA_HepaRG_HMGCS2 is one of 102 assay component(s) measured in the LTEA HepaRG cell culture assay. It is a marker of Steatosis.Data from the assay component LTEA_HepaRG_HMGCS2 was analyzed into 1 endpoint. This assay endpoint, LTEA_HepaRG_HMGCS2, was analyzed with bidirectional fitting relative to DMSO as the negative control and baseline of activity. Using a type of inducible reporter, measures of mRNA induction for gain or loss-of-signal activity can be used to understand regulation of transcription factor activity. To generalize the intended target to other relatable targets, this assay endpoint is annotated to the lyase intended target family, where the subfamily is HMG-CoA synthase.
A total of 1060 chemcials from the ToxCast library were tested in eight-point concentration-response experiments. Cell culture and cytotoxicity assays were conducted at Thermo Fisher Scientific's Custom Services facility (Madison, WI). A single lot of human HepaRG cells (Thermo Fisher Scientific, Frederick, MD) was used for the cell culture experiments. 96-well format collagen type I coated plates of human HepaRG cells were prepared using established methods. Briefly, cryopreserved HepaRG cells were thawed, plated at a density of approximately 100,000 cells/well in HepaRG Thaw, Plate, and General Purpose media (HPRG770, Thermo Fisher Scientific), and incubated for 48 hours. 0.5% DMSO was selected as vehicle control to balance the requisite need of DMSO in HepaRG cultures to maintain differentiation (for example, baseline metabolism, proportions of hepatocytes vs. cholangiocytes), while enabling further hepatic receptor pathway activation (for example, PXR and CAR) in response to chemical exposure. 48 hours after plating, the culture medium was replaced with HepaRG Serum-Free Incudtion Media. Cells were exposed to each test chemical in duplicate and maintained in CO2 incubators for another 48 hours. Chemical plates were thawed to room temperature and 200x concentrations of treatment groups were prepared. 8-point conentration-reponse curves were made with the highest exposure at 100 uM, followed by half-log dilutions, all in 0.5% DMSO. Each test plate contained variouse controls, induction positive controls (1mM phenobarbital), cytotoxicity positive controls ([…] aflatoxin B1), vehicle controls (0.5% DMSO), and total lysis controls (0.5% DMSO). Cell morphology images were taken using an Essen IncuCyte FLR automated microscope, with six 96-well plates imaged in about 24 minutes. Images were captured and exported and JPEG files. Spent culture media was transfered to black-well plates for the LDH assay, and remaining media was sorted at -80 C for later use. Cells were treated with RLT buffer and frozen until shipped for gene expression analysis. Total RNA was isolated from the cell suspension in 75 uL of Buffer RLT (Qiagen, Germantown, MD 20874) by Quintiles/Expression Analysis (Durham, NC) using a custom isolation procedure. Total RNA from each plate well was transferred to a preamplification plate. Fluidigm's 96.96 Dynamic ArrayTM (Fluidigm, Amsterdam, the Netherlands) technology was used for gene expression analyses by quantitative reverse transcription polymerase chain reaction (qRT-PCR, performed by Quintiles/Expression Analysis, Durham, NC)89. Standard TaqManTM Assays (Applied Biosystems/ThermoFisher Scientific, Foster City, CA) were used to assess the expression of 93 genes selected based on their selectivity and sensitivity to important hepatic receptors known to be modulated by environmental chemicals; importance in human hepatocyte functionality; and hepatotoxicity. […]

| SMILES | outcome | AC50 |
| --- | --- | --- |
| O=c1n(CC2CO2)c(=O)n(CC2CO2)c(=O)n1CC1CO1 (stereo not given) | inactive | – |
| C=CC(=C)CCC=C(C)C | inactive | – |
| CCn1nc(Cc2ccccc2)cc1C1CCN(C[C@H]2C[C@H](N(C)[C@@H](C(=O)O)C(C)C)C[C@@H]2c2cccc(F)c2)CC1 | – | 50 µM (active) |
| O=C1OC(=O)C2C3C=CC(C3)C12 (stereo not given) | inactive | – |
| O=C1CCC(N2C(=O)c3ccccc3C2=O)C(=O)N1 (stereo not given) | inactive | – |
| Cc1ccc(C)c(O)c1 | inactive | – |
| C[C@](N)(Cc1ccc(O)c(O)c1)C(=O)O | inactive | – |
| CC1=CC(=O)CC(C)(C)C1 | inactive | – |
| CCC(C)(C)C(=O)O[C@H]1C[C@@H](C)C=C2C=C[C@H](C)[C@H](CC[C@@H]3C[C@@H](O)CC(=O)O3)[C@H]21 | inactive | – |
| O=c1[nH]c2ccc(S(=O)CCN3CCC(Cc4ccc(F)cc4)CC3)cc2o1 (stereo not given) | – | 74.7 µM (active) |
| CC(C)(O)c1coc(S(=O)(=O)NC(=O)Nc2c3c(cc4c2CCC4)CCC3)c1 | inactive | – |
| CCOc1cccc(-n2cc(C(=O)N3CCN(c4cc(C(=O)O)c5ccccc5c4)CC3)nc2-c2ccc(C)cc2)c1 | – | 33.7 µM (active) |
| CCOC(=O)CC(CC(=O)OCC)(OC(C)=O)C(=O)OCC | inactive | – |
| COC(=O)CC(=O)OC | inactive | – |
| CC(C)c1cccc(C(C)C)c1N1C(=O)c2ccc(O)cc2C1=O | – | 80.7 µM (active) |
| CC/C(=C\C(=N/O)C(N)=O)C(C)[N+](=O)[O-] (stereo not given) | inactive | – |
| CCCCCCCCCCCCCCCO | inactive | – |
| NC(=O)NO | inactive | – |
| CC(C)=CCCC(C)CCO (stereo not given) | inactive | – |
| O=C(NS(=O)(=O)/C=C/c1ccccc1)c1ccc(F)cc1Cl | – | 27.9 µM (active) |

| SMILES | outcome | AC50 |
| --- | --- | --- |
| O=C1CCCCCN1 | inactive | – |
| COc1ccc(/C=C/S(=O)(=O)NC(=O)c2ccc(C)cc2Cl)cc1 | inactive | – |
| Fc1ccccc1[C@@H](F)COC1CCC(Nc2ncnc3[nH]ncc23)CC1 (stereo not given in full) | – | 45.2 µM (active) |
| Oc1ccc2c(c1)-c1ccccc1C2 | inactive | – |
| CNS(=O)(=O)c1cc(C(=O)N2CCC(CCN3C4CCC3CC(n3c(C)nc5ccccc53)C4)(c3cccc(F)c3)CC2)c(Cl)cc1F (stereo not given) | – | 23.5 µM (active) |
| COc1ccc2sc(C(=O)Nc3nnn[nH]3)c(OC(C)C)c2c1 | – | 86.5 µM (active) |
| COc1cccc(-c2ccc(/C=C\CN3CCCCCC3)cc2Cl)c1 | – | 83.9 µM (active) |
| CC(O)CN(CCN(CC(C)O)CC(C)O)CC(C)O (stereo not given) | inactive | – |
| CN(C)c1ccc(N=NS(=O)(=O)O)cc1 | inactive | – |
| CC(=O)OC[C@H]1O[C@@](COC(C)=O)(O[C@H]2O[C@H](COC(C)=O)[C@@H](OC(C)=O)[C@H](OC(C)=O)[C@H]2OC(C)=O)[C@@H](OC(C)=O)[C@@H]1OC(C)=O | inactive | – |
| Cn1cnc([N+](=O)[O-])c1Sc1ncnc2nc[nH]c12 | – | 3.93 µM (active) |
| O=C(O)CC(O)C(=O)O (stereo not given) | inactive | – |
| CCOCCO | inactive | – |
| O=C(O)c1cccc(Oc2ccccc2)c1 | inactive | – |
| Cn1c(=O)c2c(ncn2C)n(C)c1=O | inactive | – |
| Cc1ccc(N)cc1O | inactive | – |
| CC[C@H](C)C(=O)O[C@H]1C[C@@H](C)C=C2C=C[C@H](C)[C@H](CC[C@@H]3C[C@@H](O)CC(=O)O3)[C@H]21 | inactive | – |
| On1ccccc1=S | inactive | – |
| Cn1c(=O)cc(Oc2ccc(F)cc2F)c2cnc(NCC(C)(C)O)nc21 | inactive | – |
| Cc1ccc(S(=O)(=O)O)cc1C | inactive | – |
